The values below come from the supplement of paper PMC6555819.

In the test the test system is VDR:RXRa (NR concentration 270 nM, RXRa partner concentration 90 nM). Kind of test: PBM binding z-score (relative to random genomic background probes); higher = stronger binding; sequences stand for … in GC…GCGATTGACAGCGTAGAATGAAGG
The method, then: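 Protein-binding microarray (Agilent 4x180K custom design, double-stranded 60-nt probes: 5' GC cap, 34-nt variable region, 24-nt constant primer region; full probe sequence given). Purified or IVT nuclear receptor:RXRα heterodimers (3:1 NR:RXRα, mostly 270:90 nM) or homodimers were incubated for 1 h in PBS with 2% milk and no ligand, then detected with Alexa488 antibodies. Fluorescence from o1-orientation probes (~5 replicates averaged) was converted to z-scores against 500 random hg19 background probes. Variable regions are seed direct-repeat (DR0–DR5) sites, all their single-nucleotide variants and half-site ablations.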
As to CGTCCAAGCTCATAGGAGGTCAGTGAAGACAGAT, the PBM binding z-score is 1.69.
The value for TCTCGTAGGACACGAAAGGTCAGAGCTCGACATC was 3.09; that for CGTCCAAGGTCAGAGAGGTCAGGGAATGCCGAGT was 7.31.
CCTACTGGGCCAAAAAGGTCATCGATGCCGATAA had a PBM binding z-score of 4.79.
In the case of CTCGAAAGGTCGGTGGAGGTGAGTATACGGATAA it was 1.79.
In the case of CCAGACAGGTGAAAGGCAACTCAGTCTGGTACGC it was -0.108.
As for TAGCCTAGGTCATGCGGGCCATTATAGTGTCGGC, the PBM binding z-score came out at 4.09.
As for TCATATAGGTAATACAGGCGAAAGTCGGCATCTA, the PBM binding z-score was determined as 0.97.
For ACACACAGGTGATGAAGGTAACTCAGGCTATCAT, the PBM binding z-score came out at 0.511.
In the case of CCTGTTAGTTGACCATAAGGGCAACCGAAGCTCG it was 0.474.
The value for TCTTGTAGATCAGGCAGGTTAAGAAAGCCTGAGT was 0.268; that for TAACCTAGGTCATTCAGGGGCCAGTATAGAAAGC was 4.03.
The value for CAAACTAGGTCAAGGACAGTGAATCTCCGCACGC was 1.56; that for GCTGCTAGGTCAACTGATAGTCAGCTAAAGCTCG was 0.945; that for AATACTGGGTCATCGTAGGCCAGAGTACGCACAG was 2.49.
For the sequence AGAATTAGGTTATTAAGATCAGGGAATTGCGGTC, the PBM binding z-score was found to be 0.835.
As to CAAACTAGGTCAAGTTCAAAGTCGGTTTGTGCCA, the PBM binding z-score amounted to 4.94.
The value for AGAACGAGGGCAATGAGTTGATTGCACGGGTGGC was 5.07; that for CCGAGTGGGGCAAGGTTACCATAACGCACAGCCA was 0.482; that for ATTACAGGGTCATCGTAGGCCAGAGTACGCACAG was 5.39.
The value for CAAACTAGGTCACTGGAAGGTCAAAGTCCGCATG was 5.33; that for CTCGAAAGGTCGGGCTCAGGTGAGTATACCAAAC was 1.5.
Sequence AGCTCTAGGTAAAGATAGTTCAGTGAATGCAAAT had a PBM binding z-score of 0.921.
In the case of TCAGACAGGTGAAGATAACTCAGGTACGCAGTCG it was 0.709.
For ATCGAAAGGTCGATGGTGAGTATACCCACCCGAA, the PBM binding z-score was 1.78.
The value for ATCTCTAGGTAAGACTCAGTACAGTGAAGAACGC was 0.435.
The value for TCGAGTAGGTTAGTCCGGGCATTCAGCCAACATA was 0.223; that for TCTATTACTTGATTAGGGCAACCGAAACAGCGGA was 0.676; that for CCTTACGGATCACTGACAGGTTATAGCATTTGGA was 0.456.
Regarding AGATCGAGGGCAATGAGTTGATAGCACGGGTGGC, the PBM binding z-score came out at 5.15.
For the sequence CGAACTAGGTCATTGACAGGACAGAGAATAGTAA, the PBM binding z-score was 2.18.
In the case of GCCAGCAGGCCATTTGGGTCACTCAATGACGGGC it was 0.978; in that of CATACAGGGTCAGCTAGGCCAAAGTAGGGACGGC, 4.73; in that of CAAACTAGGTCAAGGTCAAAGTTGGTTTGTGCCA, 5.16.
In the case of GATACAGGGTCAGCTAGCGGCCAGAGTATGGAAA it was 2.49.
In the case of GCTAGTTGGTCAGAAAAAGGTCACACACCGGTCG it was 3.77; in that of CCAGACAGGTGAAAGCTAACTCAGTCTGGTACGC, -0.274.
In the case of CGAACTAGTTCATCCAGGACAGTGAATACATTGA, the PBM binding z-score was found to be 2.23.
Turning to CAAACTAGGTCACCGGAAGGTCAAAGACCGCATG, the PBM binding z-score was determined as 5.76.
In the case of CCTCGGATGACAGAAGGTCAGAGCTGTCCGCTTT it was 1.21.
